The supplement of paper PMC4709259
Counter-ions that a name gives are not always drawn. ± gives the standard deviation.

tested on: Jurkat; assay: mean cell size (FSC-A) relative to DMSO control (fraction of control); higher = larger cells; details: 48 h
In short: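 Jurkat cells at 600 cells/µl were incubated for 1 h and then treated for 48h with the Enzo Screen-Well FDA Approved Drug Library v2.0 at 25µM, with DMSO at 0.9% (v/v) final. Compounds that reduced counts below 20% of controls were retested in 10-fold dilutions down to 25nM. Cell count and mean cell size, taken as forward scatter area, were measured by flow cytometry relative to solvent-only controls. Each plate carried 6-12 controls, and values are means of 3 biological replicates.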

Compound	mean cell size
CC(C[N+](C)(C)C)OC(N)=O (stereo not given) [Bethanechol Chloride] (concentration: 25 µM)	0.926 ± 0.034
C[N+](C)(C)CCOC(N)=O [Carbachol (Carbamylcholine ) Chloride] (concentration: 25 µM)	0.962 ± 0.019
C[C@]12C=CC(=O)C=C1CC[C@@H]1[C@@H]2[C@@H](O)C[C@@]2(C)[C@H]1CC[C@]2(O)C(=O)CO [Prednisolone] (concentration: 25 µM)	0.979 ± 0.017
CC(C)[C@H](N)C(=O)OCC(CO)OCn1cnc2c(=O)[nH]c(N)nc21 (stereo not given in full) [Valganciclovir·HCl] (concentration: 25 µM)	1.06 ± 0.054
CC1=C(CC(=O)O)c2cc(F)ccc2/C1=C\c1ccc([S+](C)[O-])cc1 (stereo not given) [Sulindac] (concentration: 25 µM)	0.988 ± 0.019
CC(=O)[C@]1(O)Cc2c(O)c3c(c(O)c2[C@@H](O[C@H]2C[C@H](N)[C@H](O)[C@H](C)O2)C1)C(=O)c1ccccc1C3=O [Idarubicin·HCl] (concentration: 25 nM)	1.01 ± 0.047
CN(C/C=C/c1ccccc1)Cc1cccc2ccccc12 [Naftifine·HCl] (concentration: 25 µM)	0.956 ± 0.028
NC(N)=Nc1nc(CSCC/C(N)=N/S(N)(=O)=O)cs1 [Famotidine] (concentration: 25 µM)	0.979 ± 0.035
C[n+]1ccccc1/C=N/O [Pralidoxime Chloride] (concentration: 25 µM)	1.08 ± 0.037
CCOC(=O)[C@H](CCc1ccccc1)N[C@@H](C)C(=O)N1Cc2cc(OC)c(OC)cc2C[C@H]1C(=O)O [Moexipril·HCl] (concentration: 25 µM)	0.9426 ± 0.0064
